For some of these results: Measured potencies and affinities stand elsewhere.
Key:
Parameters in all cases: scale not given: direction of the effect not stated beside the values
[1] = target: Protein translocase subunit SecA (Escherichia coli (strain K12)) (UniProt P10408); assay: Assay to Identify E. coli SecA ATPase Inhibitors; assay type: functional; conditions: 30 µM
[2] = target: T1, Ubiquitin-activating enzyme e1, putative (Leishmania donovani (strain BPK282A1)) (UniProt E9BSI1); assay: Leishmania donovani Ubiquitin Activating Enzyme (LdE1); assay type: functional; conditions: 30 µM
T1 sequence (whole entry): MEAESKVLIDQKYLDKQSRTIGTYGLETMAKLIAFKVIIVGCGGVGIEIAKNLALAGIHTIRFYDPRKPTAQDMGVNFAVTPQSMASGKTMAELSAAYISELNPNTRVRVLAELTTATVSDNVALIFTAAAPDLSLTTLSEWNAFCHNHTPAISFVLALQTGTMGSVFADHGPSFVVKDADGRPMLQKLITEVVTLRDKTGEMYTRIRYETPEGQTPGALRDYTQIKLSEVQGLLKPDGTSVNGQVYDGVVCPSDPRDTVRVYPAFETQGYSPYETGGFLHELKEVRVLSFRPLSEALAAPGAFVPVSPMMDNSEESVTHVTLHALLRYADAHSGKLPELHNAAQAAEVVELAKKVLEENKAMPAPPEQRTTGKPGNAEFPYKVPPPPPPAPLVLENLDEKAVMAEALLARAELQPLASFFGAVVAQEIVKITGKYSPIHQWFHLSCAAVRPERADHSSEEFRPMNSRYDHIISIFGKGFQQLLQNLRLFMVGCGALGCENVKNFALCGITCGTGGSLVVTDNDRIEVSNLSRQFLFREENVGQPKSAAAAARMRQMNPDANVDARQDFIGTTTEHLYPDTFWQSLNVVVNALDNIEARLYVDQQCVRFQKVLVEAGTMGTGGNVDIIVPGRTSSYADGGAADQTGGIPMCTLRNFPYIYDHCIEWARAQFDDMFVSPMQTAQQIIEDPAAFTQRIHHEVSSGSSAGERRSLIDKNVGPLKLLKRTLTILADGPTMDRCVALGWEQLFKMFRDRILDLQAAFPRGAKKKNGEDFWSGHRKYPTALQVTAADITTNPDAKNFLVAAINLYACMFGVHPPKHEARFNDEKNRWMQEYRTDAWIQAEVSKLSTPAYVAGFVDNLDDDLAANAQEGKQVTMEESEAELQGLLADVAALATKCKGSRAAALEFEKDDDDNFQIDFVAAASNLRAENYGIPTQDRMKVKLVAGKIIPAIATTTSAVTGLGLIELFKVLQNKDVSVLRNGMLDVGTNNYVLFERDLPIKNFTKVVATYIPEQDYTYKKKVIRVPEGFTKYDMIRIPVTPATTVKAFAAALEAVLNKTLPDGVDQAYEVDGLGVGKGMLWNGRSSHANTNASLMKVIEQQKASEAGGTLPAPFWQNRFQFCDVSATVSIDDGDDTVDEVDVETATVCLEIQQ

[3] = target: AMP-activated protein kinase, AMPK (Homo sapiens) (UniProt P54646+O43741+P54619+Q9UGJ0+Q9Y478+Q13131+Q9UGI9); assay: AMP-dependent Kinase enzyme assay. An in vitro enzyme assay that detects ADP turnover that is directly proportional to AMPK activity. This uses naive AMPK that is activated during the assay with MK-8722; assay type: functional; conditions: 30 µM
[4] = target: Sialic acid-binding Ig-like lectin 9 (Homo sapiens) (UniProt Q9Y336); assay: Hs-Siglec9 ALPHAscreen SOP 20170721; conditions: 10 µM
Sialic acid-binding Ig-like lectin 9 (Homo sapiens), sequence (Q9Y336 whole entry): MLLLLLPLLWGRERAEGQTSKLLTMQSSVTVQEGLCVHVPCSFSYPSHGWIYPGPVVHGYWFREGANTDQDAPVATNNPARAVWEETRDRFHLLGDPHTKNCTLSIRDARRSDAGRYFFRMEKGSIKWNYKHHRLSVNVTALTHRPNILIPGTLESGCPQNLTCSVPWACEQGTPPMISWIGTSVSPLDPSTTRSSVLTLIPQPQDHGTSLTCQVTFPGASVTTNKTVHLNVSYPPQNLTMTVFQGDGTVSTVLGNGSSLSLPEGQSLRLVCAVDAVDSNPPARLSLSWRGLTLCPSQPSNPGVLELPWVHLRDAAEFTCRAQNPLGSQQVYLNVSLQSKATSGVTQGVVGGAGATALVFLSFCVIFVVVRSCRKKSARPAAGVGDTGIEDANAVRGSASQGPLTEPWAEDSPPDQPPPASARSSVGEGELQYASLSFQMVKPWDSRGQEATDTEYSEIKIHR

Trypanosoma cruzi = assay: Trypanosoma cruzi phosphomannomutase and mannose-1-phosphate guanylyltransferase assay; assay type: functional; conditions: 10 µM
[5] = target: T2, Arginase-2, mitochondrial (Homo sapiens) (UniProt P78540); assay: in vitro enzyme assay to detect the production of urea directly proportional to the activity of Arginase II; assay type: functional; conditions: 33.3 µM; further: in the data most compounds retested in dose-response had high values
T2 sequence (whole entry): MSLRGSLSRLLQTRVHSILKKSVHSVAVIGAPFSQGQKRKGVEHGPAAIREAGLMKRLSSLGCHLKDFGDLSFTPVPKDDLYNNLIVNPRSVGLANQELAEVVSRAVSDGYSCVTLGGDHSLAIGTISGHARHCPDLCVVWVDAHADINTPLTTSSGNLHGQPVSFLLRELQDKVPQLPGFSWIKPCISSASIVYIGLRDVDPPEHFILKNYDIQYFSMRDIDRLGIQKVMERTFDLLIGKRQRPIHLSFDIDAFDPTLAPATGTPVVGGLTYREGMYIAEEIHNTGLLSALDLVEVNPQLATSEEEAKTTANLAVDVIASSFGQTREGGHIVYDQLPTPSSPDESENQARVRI

[6] = target: T3, Proteasome subunit beta (Trypanosoma cruzi) (UniProt O96673); assay: Trypanosoma cruzi proteasome chymotrypsin-like activity (TcProtChymo) assay.; further: in the data most compounds retested in dose-response had high values; assay type: functional; conditions: 9.37 µM
T3 sequence (whole entry): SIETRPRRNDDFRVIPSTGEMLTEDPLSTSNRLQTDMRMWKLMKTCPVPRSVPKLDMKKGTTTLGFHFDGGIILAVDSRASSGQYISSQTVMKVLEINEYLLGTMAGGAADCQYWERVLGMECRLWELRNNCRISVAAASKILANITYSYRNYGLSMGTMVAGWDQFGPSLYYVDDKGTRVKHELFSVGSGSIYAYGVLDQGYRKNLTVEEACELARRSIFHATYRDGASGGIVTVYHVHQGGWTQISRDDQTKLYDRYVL

Homo sapiens = organism: Homo sapiens; assay: To identify inhibition of the IFN signalling (Jak-Stat) pathway via expression of an eGFP reporter gene under the control of an IFN-stimulated response element (ISRE) containing MxA promoter.; assay type: functional; conditions: 30 µM
[7] = target: T4, Tyrosyl-tRNA synthetase, putative (Trypanosoma cruzi (strain CL Brener)) (UniProt Q4DSP6); assay: Trypanosoma cruzi tyrosyl tRNA synthetase (TcYRS) _High Tyrosine SOP; assay type: functional; conditions: 30 µM; further: in the data most compounds retested in dose-response had high values
T4 sequence (whole entry): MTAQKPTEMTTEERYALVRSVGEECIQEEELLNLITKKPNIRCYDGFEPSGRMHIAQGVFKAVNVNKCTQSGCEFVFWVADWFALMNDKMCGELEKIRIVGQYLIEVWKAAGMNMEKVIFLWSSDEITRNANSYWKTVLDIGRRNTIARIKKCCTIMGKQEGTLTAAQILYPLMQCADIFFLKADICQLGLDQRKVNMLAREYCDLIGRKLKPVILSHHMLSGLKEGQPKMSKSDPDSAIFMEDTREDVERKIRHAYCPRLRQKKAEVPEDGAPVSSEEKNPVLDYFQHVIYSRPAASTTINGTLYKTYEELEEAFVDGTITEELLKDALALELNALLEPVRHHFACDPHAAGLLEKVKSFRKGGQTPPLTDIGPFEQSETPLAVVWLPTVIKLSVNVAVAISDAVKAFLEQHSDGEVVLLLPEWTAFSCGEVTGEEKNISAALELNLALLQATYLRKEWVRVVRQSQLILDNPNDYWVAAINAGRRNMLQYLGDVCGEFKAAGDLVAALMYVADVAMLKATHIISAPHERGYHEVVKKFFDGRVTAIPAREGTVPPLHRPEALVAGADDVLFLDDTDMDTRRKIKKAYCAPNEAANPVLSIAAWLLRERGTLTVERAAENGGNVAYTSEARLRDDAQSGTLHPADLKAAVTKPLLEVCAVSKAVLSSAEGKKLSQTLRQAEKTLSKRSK

[8] = target: T4, Tyrosyl-tRNA synthetase, putative (Trypanosoma cruzi (strain CL Brener)); assay: Trypanosoma cruzi tyrosyl tRNA synthetase (TcYRS) SOP; assay type: functional; conditions: 30 µM
[9] = target: Chromo domain-containing protein 1 (Saccharomyces cerevisiae (strain ATCC 204508 / S288c) (Baker's yeast)) (UniProt P32657); assay: ScCHD-1 Enzyme Inhibition Assay; assay type: functional; conditions: 30 µM; further: in the data most compounds retested in dose-response had high values
Chromo domain-containing protein 1 (Saccharomyces cerevisiae (strain ATCC 204508 / S288c) (Baker's yeast)), sequence (P32657 whole entry, the tested form may be a part): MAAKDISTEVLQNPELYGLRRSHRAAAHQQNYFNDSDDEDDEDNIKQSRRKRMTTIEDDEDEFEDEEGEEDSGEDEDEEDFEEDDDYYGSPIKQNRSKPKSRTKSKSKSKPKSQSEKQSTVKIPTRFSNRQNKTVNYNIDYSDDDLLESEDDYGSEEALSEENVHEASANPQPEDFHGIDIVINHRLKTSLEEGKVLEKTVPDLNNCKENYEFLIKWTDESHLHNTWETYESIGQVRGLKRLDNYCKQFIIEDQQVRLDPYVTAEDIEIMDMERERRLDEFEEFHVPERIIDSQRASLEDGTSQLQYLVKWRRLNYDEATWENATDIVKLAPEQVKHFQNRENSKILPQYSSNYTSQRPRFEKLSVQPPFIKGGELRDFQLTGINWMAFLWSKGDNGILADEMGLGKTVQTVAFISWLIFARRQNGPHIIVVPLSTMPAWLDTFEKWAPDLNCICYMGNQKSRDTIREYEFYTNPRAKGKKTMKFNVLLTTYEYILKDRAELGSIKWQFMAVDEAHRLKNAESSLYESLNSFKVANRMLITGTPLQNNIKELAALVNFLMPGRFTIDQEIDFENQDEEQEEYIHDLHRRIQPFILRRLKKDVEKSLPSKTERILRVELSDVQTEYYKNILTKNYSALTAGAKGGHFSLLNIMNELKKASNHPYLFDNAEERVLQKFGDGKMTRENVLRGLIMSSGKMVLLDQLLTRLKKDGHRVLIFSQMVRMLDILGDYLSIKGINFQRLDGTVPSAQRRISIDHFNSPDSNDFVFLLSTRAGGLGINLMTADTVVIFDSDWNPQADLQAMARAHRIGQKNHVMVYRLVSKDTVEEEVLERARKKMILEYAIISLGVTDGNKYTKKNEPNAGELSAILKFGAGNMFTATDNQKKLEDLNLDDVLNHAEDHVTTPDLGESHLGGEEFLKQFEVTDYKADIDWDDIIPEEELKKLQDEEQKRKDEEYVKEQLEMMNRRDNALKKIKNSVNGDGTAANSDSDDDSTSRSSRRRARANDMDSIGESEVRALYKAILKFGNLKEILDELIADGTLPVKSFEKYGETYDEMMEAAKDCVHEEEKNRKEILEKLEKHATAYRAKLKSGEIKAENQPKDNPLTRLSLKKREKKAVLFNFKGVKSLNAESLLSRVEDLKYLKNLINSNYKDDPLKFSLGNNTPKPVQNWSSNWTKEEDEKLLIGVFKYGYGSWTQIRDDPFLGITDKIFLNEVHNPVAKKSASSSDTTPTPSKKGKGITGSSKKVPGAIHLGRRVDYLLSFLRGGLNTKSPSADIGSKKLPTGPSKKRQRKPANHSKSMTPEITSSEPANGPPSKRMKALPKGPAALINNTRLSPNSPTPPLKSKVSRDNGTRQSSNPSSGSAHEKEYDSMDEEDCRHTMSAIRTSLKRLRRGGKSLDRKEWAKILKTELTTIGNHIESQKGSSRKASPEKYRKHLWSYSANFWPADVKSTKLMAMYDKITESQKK

Protein translocase subunit SecA (Escherichia coli (strain K12)), sequence (P10408 whole entry): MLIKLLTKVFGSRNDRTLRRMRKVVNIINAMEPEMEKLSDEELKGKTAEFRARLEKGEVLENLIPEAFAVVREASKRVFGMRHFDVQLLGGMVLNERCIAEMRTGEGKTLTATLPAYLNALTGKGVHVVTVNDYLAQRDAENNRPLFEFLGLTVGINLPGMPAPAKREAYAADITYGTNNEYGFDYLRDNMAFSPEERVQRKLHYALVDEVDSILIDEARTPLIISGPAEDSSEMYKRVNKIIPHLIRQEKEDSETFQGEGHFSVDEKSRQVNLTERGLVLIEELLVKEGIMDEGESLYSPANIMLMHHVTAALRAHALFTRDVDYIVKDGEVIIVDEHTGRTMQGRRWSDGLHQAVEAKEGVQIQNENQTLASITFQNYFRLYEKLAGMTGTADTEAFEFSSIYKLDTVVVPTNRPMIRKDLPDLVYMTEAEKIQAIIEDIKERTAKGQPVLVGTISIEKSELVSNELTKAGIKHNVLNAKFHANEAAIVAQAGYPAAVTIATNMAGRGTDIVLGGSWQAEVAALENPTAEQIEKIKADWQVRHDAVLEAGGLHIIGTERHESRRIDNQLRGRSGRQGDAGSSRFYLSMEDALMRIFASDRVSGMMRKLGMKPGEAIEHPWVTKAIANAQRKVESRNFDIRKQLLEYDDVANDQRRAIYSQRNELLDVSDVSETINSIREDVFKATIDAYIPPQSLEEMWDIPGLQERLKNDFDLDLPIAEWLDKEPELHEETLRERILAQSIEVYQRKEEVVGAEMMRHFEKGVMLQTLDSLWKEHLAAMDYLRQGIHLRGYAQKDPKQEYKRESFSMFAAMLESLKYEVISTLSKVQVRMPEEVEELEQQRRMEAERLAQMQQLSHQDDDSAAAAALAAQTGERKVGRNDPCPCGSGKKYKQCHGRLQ

Compound | Percent Effect [1] [%] | Percent Effect [2] [%] | Percent Effect [3] [%] | Percent Effect [4] [%] | Percent Effect (Trypanosoma cruzi) [%] | Percent Effect [5] [%] | Percent Effect [6] [%] | Percent Effect (Homo sapiens) [%] | Percent Effect [7] [%] | Percent Effect [8] [%] | Percent Effect [9] [%]
CNC(=O)CN1CCC(NC(=O)N(C)Cc2cc(C)on2)CC1 | -1.81 | 13 | -1.11 | 13.1 | 9.7 | 0.632 | 9.78 | -1.08 | 8.57 | 18.8 | -7.35
CCOC(=O)CNC(=O)N1CCN(c2ncccn2)CC1 | -2.75 | 7.79 | -0.383 | 6.61 | 4.03 | -13.8 | 9.65 | 14.3 | 5.38 | 13.6 | -4.38
O=C(CC1CC1)N1CCC2(CC1)CN(c1ncccn1)CCO2 | -2.48 | 2.67 | 5.17 | 6.83 | -6.89 | -5.83 | 5.9 | 9.78 | -5.32 | -1.28 | -7.95
Cc1ccc(CN2CCC[C@]3(C(=O)O)CN(c4ncccn4)C[C@@H]3C2)o1 | -3.35 | 5.33 | -3.88 | 3.31 | 0.579 | -39.6 | 3.59 | -0.723 | 5.21 | -15 | -7.67
CSCCC(=O)N1CCC(Oc2cc(C)ccc2F)(C(=O)O)CC1 | -1.39 | -1.39 | -5.71 | -2.17 | -2.43 | -1.32 | 0.351 | -30.7 | -2.1 | 2.56 | 2.79
CCC(=O)Nc1nnc(CCOc2cccc(OC)c2)s1 | -4.51 | -6.67 | 42.3 | 1.2 | -3.54 | -4.4 | 9.43 | 7.09 | 0 | -7.69 | -2
CCn1nnc2c1C(COC)CN(C(=O)Cc1cccs1)C2 (stereo not given) | -0.417 | 5.41 | -1.12 | -5.98 | -2.93 | -2.5 | 17.8 | -0.944 | 6.93 | 8.54 | 5.86
c1cnnc(N2CCCC2CNc2ncnc3ccccc23)c1 (stereo not given) | -3.22 | -3.8 | 9.15 | -3.44 | -4.41 | 4.09 | 9.61 | 36 | 25 | 27.9 | -16.5
CN(Cc1ccc(F)cc1)C(=O)Cn1nc(-c2ccc(F)cc2)oc1=O | -0.937 | 2.63 | 0.873 | -13.2 | -7.3 | 11.8 | 15.4 | 14.9 | -7.45 | -2.6 | -7.96
COc1ccc(OC)c(NC(=O)N2CCCC2c2ccco2)c1 (stereo not given) | -1.78 | 5.2 | 7.39 | -2.94 | -0.888 | 1.94 | 7.83 | 13.8 | -1.06 | 3.85 | -8.44
Cn1cccc1CNC(=O)N(CCO)C1CCCc2ccccc21 (stereo not given) | -4.61 | -5.26 | -1.52 | 0.538 | 3.8 | -14.2 | 2.01 | 1.76 | 2.13 | 0 | -9.55
CC(C)Nc1nc2c(cc1C(=O)NCC1CC1)CCNCC2 | -1.6 | 10.7 | 6.52 | 7.51 | -2.9 | -29.2 | 8.55 | -6.96 | 7.29 | 5 | -10.3
CCOCC1CN(C(=O)CS(C)(=O)=O)Cc2cnn(C)c21 (stereo not given) | -1.67 | 2.67 | -16.6 | 8.66 | -3.28 | -11.3 | 4.27 | 1.39 | 2.08 | 2.5 | -6.62
COc1ccccc1CC1CCCN(CCC#N)C1 (stereo not given) | -3.04 | 5.2 | -0.847 | 2.02 | 3.82 | 4.42 | -6.39 | 8.44 | 2.86 | 11.8 | -9.24
Cn1cc(CCC(=O)N2CCN(Cc3ccncc3)CC2)cn1 | -7.43 | 15.6 | 3.53 | -6.41 | -4.87 | -1.42 | 4.22 | 2.24 | 6.8 | 14.6 | -5.86
Cc1nc(CN2CCCN(C(=O)c3ccccn3)CC2)oc1C | -1.98 | 7.79 | 0.524 | -0.904 | -0.686 | 4 | 10.8 | 33 | 2.86 | 11.8 | -5.21
O=C(NC[C@@H]1CCCN1)c1cc(COc2cccc(C(F)(F)F)c2)[nH]n1 | -1.63 | 9.72 | -0.951 | 10.3 | 2.62 | 21.6 | 6.32 | -13.9 | 4.21 | 7.69 | -1.17
COc1cc(C2CC(=O)Oc3cc(C)[nH]c(=O)c32)ccc1OC(F)F (stereo not given) | -2.55 | 17.3 | -1.47 | -4.76 | -5.3 | -6.16 | 19 | 7.6 | 3.17 | 12.8 | -13
CCCc1nc(N2Cc3cnn(Cc4ccc(F)cc4)c3C2)no1 | -3.65 | 5.33 | 7.03 | 2.42 | -2.04 | 2.6 | 14.1 | 19.7 | 4.92 | 11.1 | -7.25
CN(Cc1cnn(C)c1)C(=O)c1ccc(=O)n(C)n1 | -3.21 | 7.89 | 2.81 | -2.3 | 5.16 | -5.92 | 12.9 | 9.62 | 6.38 | 10.4 | -4.41

Reference: ChEMBL document CHEMBL3988442, “University of Dundee, Small-Polar-MMV Screening Library” (2021)
